VHR inh abs – DUSP3 (human) phosphatase inhibition | recombinant VHR phosphatase, pNPP absorbance | 290,000 compounds, 0.52% hits | AID 1654 | inhibition, % at 13.3 µM | P51452; in the data active = inhibition above about 50%
Target sequence (P51452 whole entry, looked up): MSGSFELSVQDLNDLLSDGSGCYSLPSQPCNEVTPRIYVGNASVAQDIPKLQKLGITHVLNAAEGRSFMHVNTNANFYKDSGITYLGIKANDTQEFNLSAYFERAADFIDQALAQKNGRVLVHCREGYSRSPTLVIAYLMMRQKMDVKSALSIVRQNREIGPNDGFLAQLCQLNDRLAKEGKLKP
Autofluor counter – compound fluorescence in toxin protease inhibitor counterscreen; compound autofluorescence counterscreen, microsphere flow cytometry; active compounds read high; fluorescence intensity (concentration not given with the values); 360,000 compounds, 3.1% hits; AID 624483; in the data active = fluorescence intensity above about 16000; inconclusive = no clear call, values can overlap the other calls
Anthrax LF prot – inhibitors of Bacillus anthracis lethal factor protease | P15917 | multiplex microsphere protease cleavage assay, LF | inhibition, % at 10 µM | 360,000 compounds, 0.12% hits | AID 588501; note: plate controls were buffer without enzyme for full effect and enzyme alone for no effect
BoNT F protease – BoNT F light chain protease inhibition; 360,000 compounds, 0.22% hits; Multiplex microsphere protease cleavage assay, flow cytometry; inhibition, % at 10 µM; in the data active = inhibition above about 35%, passing the limit was not always enough; inconclusive = no clear call, values can overlap the other calls; note: plate controls were buffer without enzyme for full effect and enzyme alone for no effect
BoNT-A LC inh2 – blocks Botulinum neurotoxin A light chain protease; multiplex microsphere protease substrate cleavage, flow cytometry; inhibition, % at 10 µM; 360,000 compounds, 0.17% hits; AID 588499; note: plate controls were buffer without enzyme for full effect and enzyme alone for no effect
3CLpro inhibitor – SARS-CoV 3CLpro protease inhibition. P0C6X7. recombinant SARS-CoV 3CLpro, quenched FRET peptide cleavage. inhibition, % at 6 µM. 290,000 compounds, 0.14% hits. AID 1706; in the data active = inhibition above about 12%
The depositor's hits bear a star. Compounds with a hit are over-represented: about 3.9% of the library has one in this group of screens. Cut-off read from the data, not from the text of the source, unless noted: active = inhibition above about 30%; inconclusive = no clear call, values can overlap the other calls; inactive = below that.

Screening COc1ccc([C@H]2CC(=O)C[C@@H](CCn3cc(-c4ccccn4)nn3)O2)cc1 returned Autofluor counter 4668, Anthrax LF prot -5, BoNT F protease 5 and BoNT-A LC inh2 0.
Screening CCN=c1scc(-c2ccco2)n1/N=C/c1ccc(OC)c(O)c1 returned VHR inh abs -3, Autofluor counter 24329*, Anthrax LF prot -2, BoNT F protease -4, BoNT-A LC inh2 inconclusive and 3CLpro inhibitor -6.
`CCC1CN(C(=O)N2CCC(C(=O)NCCc3ccc(OC)cc3OC)CC2)c2ccccc2O1` (stereo not given) gave VHR inh abs -3, Autofluor counter 4114, Anthrax LF prot -1, BoNT F protease 5, BoNT-A LC inh2 0 and 3CLpro inhibitor -1.
Screening CC(C)CC(NC(=O)C(NC(=O)OC(C)(C)C)C(C)C)C(N)=O (stereo not given) returned VHR inh abs 1, Autofluor counter 2189, Anthrax LF prot -1, BoNT F protease -1, BoNT-A LC inh2 0 and 3CLpro inhibitor -1.
Screening COc1ccccc1-c1cc(C(=O)NCc2ccccc2)no1 returned VHR inh abs 24, Autofluor counter 21016*, Anthrax LF prot -2, BoNT F protease -2, BoNT-A LC inh2 -1 and 3CLpro inhibitor 5.
Cc1ccc2c(c1)N(Cc1ccccn1)C(=O)C(C)O2 (stereo not given) was read as VHR inh abs 14, Autofluor counter 24586*, Anthrax LF prot -2, BoNT F protease -5, BoNT-A LC inh2 -4 and 3CLpro inhibitor -12.
`COc1ccc(Br)cc1C1NC(=O)NC(C)=C1C(=O)N(C)C` (stereo not given) gave VHR inh abs 22, Autofluor counter 5959, Anthrax LF prot -1, BoNT F protease -16, BoNT-A LC inh2 -1 and 3CLpro inhibitor 5.
For COc1cc(/C=N/N2CCN(c3ccccc3OC)CC2)ccc1O the results were VHR inh abs -22, Autofluor counter 16130*, Anthrax LF prot -5, BoNT F protease 0, BoNT-A LC inh2 inconclusive and 3CLpro inhibitor -2.
COC(=O)c1ccc(COc2cccc(OC)c2)o1 was read as VHR inh abs 10, Autofluor counter 22471*, Anthrax LF prot -9, BoNT F protease -3, BoNT-A LC inh2 1 and 3CLpro inhibitor -1.
Cn1cc(CN2CCc3ccccc3C2)c2ccccc21 was read as VHR inh abs 17, Autofluor counter 21029*, Anthrax LF prot 1, BoNT F protease -4, BoNT-A LC inh2 -3 and 3CLpro inhibitor -6.
For O=C(NC1CCCCC1)C(c1ccco1)N(Cc1cccs1)C(=O)Cn1nnc2ccccc21 (stereo not given) the results were VHR inh abs -21, Autofluor counter 10713, Anthrax LF prot -3, BoNT F protease -4, BoNT-A LC inh2 0 and 3CLpro inhibitor -2.
Screening Cc1ccc(S(=O)(=O)Nc2cc(-c3ccccc3)nn2C)cc1 returned VHR inh abs 28 and 3CLpro inhibitor 0.
Cc1nn(C)c(C(=O)N/N=C/c2ccc(-c3ccccc3)cc2)c1Cl was read as VHR inh abs 6, Autofluor counter 6155, Anthrax LF prot 1, BoNT F protease 1, BoNT-A LC inh2 -2 and 3CLpro inhibitor -4.
CCN(C(=O)CN1C(=O)S/C(=C\c2cccc(OC)c2)C1=O)C1CCS(=O)(=O)C1 (stereo not given) was read as VHR inh abs 52*, Autofluor counter 4775, Anthrax LF prot 4, BoNT F protease -4, BoNT-A LC inh2 -1 and 3CLpro inhibitor -4.
`CCCCN(C(C)=O)c1c(CC)nc2ccc(C(=O)Nc3cccc(OCC(=O)N(C)C)c3)cn12` gave Autofluor counter 2918, Anthrax LF prot -5, BoNT F protease -2 and BoNT-A LC inh2 0.
Screening CCOc1cc(C(c2c(C)[nH][nH]c2=O)c2c(C)[nH][nH]c2=O)ccc1OCc1ccc([N+](=O)[O-])cc1 returned VHR inh abs 20, Autofluor counter 22205*, Anthrax LF prot 0, BoNT F protease -6, BoNT-A LC inh2 0 and 3CLpro inhibitor 7.
`CC(C)=CC1C(C(=O)NCCc2ccccc2)C1(C)C` (stereo not given) gave Autofluor counter 3650, Anthrax LF prot 2, BoNT F protease inconclusive and BoNT-A LC inh2 0.
For Cc1sc2ncn(CC(=O)Nc3cccc(S(N)(=O)=O)c3)c(=O)c2c1-c1ccccc1 the results were VHR inh abs -2, Autofluor counter 5122, Anthrax LF prot -3, BoNT F protease -6, BoNT-A LC inh2 0 and 3CLpro inhibitor 3.
CCCN1CCCc2cc(CN(CCCN3CCOCC3)C(=O)Nc3ccc(OCC)cc3)ccc21 was read as VHR inh abs 23, Autofluor counter 22682*, Anthrax LF prot -6, BoNT F protease -14, BoNT-A LC inh2 0 and 3CLpro inhibitor 0.
C[C@@H]1CN([C@@H](C)CO)S(=O)(=O)c2ccc(Br)cc2O[C@H]1CN(C)C(=O)Nc1ccc(C(F)(F)F)cc1 was read as Autofluor counter 3062, Anthrax LF prot -3, BoNT F protease -2 and BoNT-A LC inh2 0.
COc1ccccc1NC(=O)c1cc(Cl)ccc1NC(=O)c1ccco1 was read as VHR inh abs 13, Autofluor counter 2849, Anthrax LF prot -6, BoNT F protease -16, BoNT-A LC inh2 0 and 3CLpro inhibitor 2.
For Cc1ccc(NC(=O)COc2ccccc2CNC(C)(C)CC(C)(C)C)cc1 the results were VHR inh abs 21, Autofluor counter 16482*, Anthrax LF prot -16, BoNT F protease -2, BoNT-A LC inh2 -2 and 3CLpro inhibitor -1.
CCC(C(=O)N1CCC2(CC1)OCCO2)c1ccccc1 (stereo not given) was read as VHR inh abs 0, Autofluor counter 16484*, Anthrax LF prot -2, BoNT F protease 1, BoNT-A LC inh2 inconclusive and 3CLpro inhibitor -4.
`CCN(CC)S(=O)(=O)N1CCC(C(=O)NC2CCCc3ccccc32)CC1` (stereo not given) gave VHR inh abs 18, Autofluor counter 20617*, Anthrax LF prot 0, BoNT F protease 6, BoNT-A LC inh2 5 and 3CLpro inhibitor -3.
O=C(COc1ccc(S(=O)(=O)N2CCCC2)cc1Cl)NC1CCCC1 was read as VHR inh abs 5, Autofluor counter 20890*, Anthrax LF prot -4, BoNT F protease -6, BoNT-A LC inh2 -3 and 3CLpro inhibitor 3.
For CC(=O)c1cccc(NC(=O)C2(C)Cc3c(-c4cccc(C(F)(F)F)c4)ccnc3O2)c1 (stereo not given) the results were Autofluor counter 3989, Anthrax LF prot -4, BoNT F protease 1 and BoNT-A LC inh2 0.
`O=C(CCCN1C(=O)CCC1=O)Nc1ccccc1F` gave VHR inh abs -11, Autofluor counter 22328*, Anthrax LF prot 2, BoNT F protease 4, BoNT-A LC inh2 4 and 3CLpro inhibitor 1.
Screening Cc1ccc(S(=O)(=O)C(CCC(=O)N2CCOCC2)S(=O)(=O)c2ccc(C)cc2)cc1 returned VHR inh abs 8, Autofluor counter 16223*, Anthrax LF prot -1, BoNT F protease 1, BoNT-A LC inh2 0 and 3CLpro inhibitor 0.
`COC(=O)C(O)(CC(=O)Nc1ccc(OC)cc1)C(F)(F)F` (stereo not given) gave VHR inh abs -14, Autofluor counter 3549, Anthrax LF prot 2, BoNT F protease 21, BoNT-A LC inh2 0 and 3CLpro inhibitor -3.
